# The campaign covered roughly 48,000 compounds. About 13,000 (27%) showed an effect of 50% or more. Some of the results follow.
# Tested on: Wolbachia pipientis
# Test: Anti-Wolbachia Cell-Based Screen
# Assay type: functional
# Design: scale not given: in the data most compounds retested in dose-response had high values
# Conditions: 5 µM
row,Compound,Percent Effect
1,CCCc1nc(C)cc(N2CCC3(CCC(=O)N(CCOC)C3)CC2)n1,0.7545%
2,O=S(=O)(c1ccccc1)N1CCCC(Cn2cncn2)C1 (stereo not given),-7.569%
3,Cc1ccoc1-c1nnc(CN2CCCC(Cn3cncn3)C2)o1 (stereo not given),-5.411%
4,COCCCN1CC2(CCCN(c3ncc4nc[nH]c4n3)C2)CCC1=O (stereo not given),-4.995%
5,CN(C)C(=O)c1ccc(-c2cscn2)cc1,-9.809%
6,COCC1CN(c2ncccn2)Cc2cnn(CC3CC3)c21 (stereo not given),112.4%
7,CC(C)n1cc(-c2c(C#N)c(N)nc3c2COCC3)cn1,109.6%
8,Cc1nc2nc(C)c3c(=O)n(-c4ccn[nH]4)ccc3n2n1,1.096%
9,O=C(CSc1ccc2c(c1)OCCO2)NS(=O)(=O)c1ccccc1F,11.66%
10,O=S(=O)(CC1CC1)c1ncc(CN2CCOCC2)n1CC1CCCO1 (stereo not given),1.621%
11,O=C(Cc1cnc(-c2c(Cl)cccc2Cl)s1)N1CCOCC1,134.1%
12,CN(C)C(=O)[C@H]1CCS(=O)(=O)[C@@H]2CN(c3ncc(F)cn3)C[C@H]12,102%
13,COc1c(CNCc2ccccc2Cn2cncn2)c(C)nn1C,-0.9882%
14,CS(=O)(=O)c1ccc(OCCNCc2ccc(F)cc2F)cc1,-10.65%
15,CC(C)c1nc(CN(C)C(=O)CNC(N)=O)cs1,-43.04%
16,CC(=O)N1CCc2nc(N3CCCC3)nc(C)c2C1,96.78%
17,CCN1CCC(NC(=O)NC2CCOc3ccc(Br)cc32)CC1 (stereo not given),-7.217%
18,COCC1CN(Cc2ccc(OC)cc2)Cc2nn(C)cc21.O=C(O)C(F)(F)F (stereo not given),-23.14%
19,COCCN1CCO[C@@H]2CN(Cc3ccc(C)o3)C[C@@H]2C1.O=C(O)C(F)(F)F.O=C(O)C(F)(F)F,4.147%
20,CN(C)c1ncccc1CNC(=O)c1csc(Br)c1,-2.901%
21,Cc1ncc(CN(C)C(=O)Nc2cccc(C(=O)N3CCOCC3)c2)s1,-6.788%
22,O=C(O)C(F)(F)F.O=C1CC[C@H]2[C@H](CCN2c2ncccn2)N1c1ccccc1,99.41%
23,Cc1csc(NC(=O)CN2CCC(c3ccnn3CCO)CC2)n1,-8.035%
24,Cc1cnc(C)c(-c2cccc(-c3ccn(CCN4CCCC4)n3)c2)n1,7.439%

row,Compound,Percent Effect
1,Cc1cc(Nc2cnccn2)nc(C2CCCN(CCO)C2)n1 (stereo not given),125%
2,O=C(NC1CC1)N1Cc2[nH]nc(COCC3CC3)c2C1,-7.793%
3,Cc1ccc(C(=O)N2CCC(n3cc(CN)nn3)CC2)cc1F,8.756%
4,C1CCN(CCOC2CCNC2)CC1.Cl.Cl (stereo not given),-5.434%
5,O=C(NCC(O)c1ccc(F)cc1F)c1ccccc1F (stereo not given),15.04%
6,Cn1c(N)nnc1SCC1OCCc2ccccc21 (stereo not given),-8.673%
7,Cc1ccc(C(=O)N2CCC3(CCN(c4ccsc4)C3=O)C2)cn1.O=C(O)C(F)(F)F (stereo not given),44.84%
8,O=C1CSCN1CC(=O)N1CCCC1c1nc2ccccc2s1 (stereo not given),-3.784%
9,OC1CCCN(Cc2c(-c3ccco3)[nH]c3ncccc23)C1 (stereo not given),-4.635%
10,CCN(c1ccc(C(=O)N(Cc2cnn(C)c2)C(C)C)cn1)C(C)C,-13.88%
11,COC(=O)N1CCC(CNS(=O)(=O)c2cnn(C)c2)CC1,-8.062%
12,COCCCN1CCC(N(Cc2noc(C)n2)C(C)=O)C1 (stereo not given),116.1%
13,CC(Oc1ccccc1C(F)(F)F)C(=O)NS(=O)(=O)C(C)C (stereo not given),-1.095%
14,CC(C)C(C(=O)N1CCC(Nc2cccnn2)CC1)n1cncn1 (stereo not given),1.287%
15,O=C(N1CCOCC1)[C@@]12CCO[C@@H]1CCN(Cc1cccc(F)c1)C2.O=C(O)C(F)(F)F,102.7%
16,CCOCCNCc1cc(O)c2cc(C)ccc2n1,-3.741%
17,CN(Cc1cccs1)C(=O)CN1C(=O)c2cc(Cl)c(Cl)cc2C1=O,78.58%
18,Fc1ccccc1-c1noc2c1CN(CC1CC1)CC2,-13.76%
19,CO[C@H]1CN(C(C)C)C[C@@H]1NC(=O)c1cc(-c2ccccc2O)n[nH]1,3.341%
20,Cc1ccc(NC(=O)NCC2(N3CCOCC3)CCSC2)c(C)c1 (stereo not given),-11.49%
21,CC(C)c1noc(CCNC(=O)NCC2COc3ccccc3O2)n1 (stereo not given),100.4%
22,COCC(=O)N1CCO[C@]2(CCC[C@H]2COC)C1,106.8%
23,Cc1cccc(N2CCC(NCc3cnc(C4CCC4)s3)CC2)n1,7.912%
24,CC(C)Cn1nnnc1SC(C(=O)NCc1cccnc1)C(C)C (stereo not given),111.1%

row,Compound,Percent Effect
1,CN(C)C(C(=O)N1CCN(CC(F)(F)F)CC1)c1ccccc1F (stereo not given),-7.118%
2,NC(=O)C1CCCN1c1cc(N2CCc3ccccc3C2)ncn1 (stereo not given),-10.01%
3,Cc1cnn(Cc2cc(F)ccc2F)c1NC(=O)NC1CC1,-2.224%
4,CC(C)(NS(C)(=O)=O)c1nc(-c2ccncc2)no1,92.68%
5,Cc1oc(-c2ccco2)nc1CC(=O)N1CCC(C(O)C(F)(F)F)CC1 (stereo not given),3.492%
6,COc1cccc(CN2CCCC3(CCN(C(CO)CO)C3)C2)c1 (stereo not given),-0.6359%
7,COc1ccc(-n2ncc(C(C)NC3CCOCC3)c2C)cc1 (stereo not given),-6.318%
8,O=C(Nc1ccc(N2CCCC2)nc1)N1CCc2sccc2C1,6.616%
9,COc1ccccc1OC1CCN(C(=O)c2c[nH]c(=O)[nH]c2=O)CC1,-1.274%
10,COc1cccnc1NC(=O)COc1c(C)cccc1C,-5.049%
11,O=C1CC[C@H]2CN(Cc3ncc[nH]3)CC[C@H]2N1CC1CCNCC1,-8.264%
12,CCc1ccccc1NC(=O)C1CN(C(C)=O)C1,6.296%
13,CN(C(=O)CN1CCC(c2cc3ccccc3[nH]2)CC1)C1CC1,-16.32%
14,O=c1cc(Cn2cncn2)nc2n1CCCN(CC1CC1)C2,-9.621%
15,CC(C)(N)c1cn(C2CCN(C(=O)CCC3CCCCC3)CC2)nn1,-21.08%
16,O=C1NC[C@@]2(C(=O)O)CN(Cc3cccc(OC4CCCC4)c3)C[C@@H]12,-26.72%
17,COC1CN(C(=O)CC(C)(C)C)CCC(=O)N(C)c2ccccc21 (stereo not given),105.9%
18,CN(C)c1nccnc1C1CCCN(c2cnccn2)C1 (stereo not given),115.4%
19,O=C(NC1CCCC1)O[C@H]1COCCN(c2nc3ccccc3s2)C1,3.317%
20,FC(F)(F)Oc1ccc(-c2c[nH]c([C@@H]3COCCN3)n2)cc1,-3.996%
21,CCCn1ccnc1CN1C[C@@H](CN2CCCN(C)CC2)[C@@H](CO)C1,7.413%
22,Cc1nc(N(C)C)nc(NCCc2c[nH]cn2)c1C,92.29%

# From ChEMBL document CHEMBL3988442, “University of Dundee, Small-Polar-MMV Screening Library” (2021)
